Source: PubChem BioAssay (NCI)
About 83,000 compounds went through this panel and 20% of them were active in at least one assay; those are over-represented in the sample as a whole.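 Results are percent growth after 48 hours of single-concentration exposure. 100 means growth as in untreated cells, lower positive values show inhibition; negative values down to -100 show cell death.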 A number with no mark means an inactive call. Activity calls are given as the source filed them. The calls were made as follows: active = growth percent below 10; inactive = the rest.

Assays:
Assay in all cases: NCI-60 one-dose screen, 48 h (100 = growth as untreated, 0 = no growth, -100 = all killed)
Details in all cases: 10 µM unless noted
[1] = system: HT29 colon
[2] = system: SNB-75 CNS
[3] = system: SNB-19 CNS
[4] = system: U251 CNS
[5] = system: PC-3 prostate
[6] = system: SK-MEL-5 melanoma
[7] = system: UACC-62 melanoma
[8] = system: LOX IMVI melanoma
[9] = system: SK-MEL-28 melanoma
[10] = system: SK-MEL-2 melanoma
[11] = system: EKVX NSCLC
[12] = system: SN12C renal
[13] = system: UO-31 renal
[14] = system: TK-10 renal
[15] = system: ACHN renal
[16] = system: CAKI-1 renal
[17] = system: A498 renal
[18] = system: CCRF-CEM leukemia
[19] = system: MOLT-4 leukemia
[20] = system: SR leukemia

Row | SMILES | growth [1] | growth [2] | growth [3] | growth [4] | growth [5] | growth [6] | growth [7] | growth [8] | growth [9] | growth [10] | growth [11] | growth [12] | growth [13] | growth [14] | growth [15] | growth [16] | growth [17] | growth [18] | growth [19] | growth [20]
1 | COc1ccc2[nH]cc(/C=C3/C(=O)Nc4ccc(F)cc43)c2c1 | 79.1% | 43.2% | 88.2% | 80.1% | 76.4% | 93.1% | 73.5% | 74.9% | 96.2% | 91.7% | 77.2% | 78.2% | 73.1% | 104% | 68.4% | 62.4% | 76% | 63.2% | 61.6% | 83.2%
2 | O=C(Nc1ccncc1)C(=O)c1cn(S(=O)(=O)c2cccc(F)c2)c2ccccc12 | 1.12% (active) | 29.6% | 76.5% | 22.2% | 47% | 28.7% | 37.1% | 45.2% | 55.5% | -7.51% (active) | 35.4% | 49.1% | 56.7% | 84.1% | 55.9% | 33.5% | 60.2% | 38.7% | 35% | 16.5%
3 | Nc1nc(SCc2ccccc2Cl)c(-c2ccccc2)c(SCc2ccccc2Cl)n1 | 64.3% | 107% | 116% | 86.9% | 76.3% | 109% | 99.6% | 84.7% | 101% | 120% | 97.3% | 104% | 69.9% | 97.7% | 91.4% | 79.6% | 67.6% | 78.4% | 90.9% | 96.3%
4 | CN1CCCC1c1cccnc1 (stereo unspecified) | 115% | 99.7% | 105% | 97.1% | 48.7% | 87.7% | 94.1% | 100% | 101% | -0.647% (active) | 123% | 94.2% | 97% | 132% | 99% | 120% | 94.1% | 70% | 101% | 85.7%
5 | Nc1cc(Cl)c(S(N)(=O)=O)cc1S(N)(=O)=O | 122% | 86.7% | 113% | 100% | 106% | 102% | 101% | 101% | 121% | -16.2% (active) | 111% | 109% | 102% | 97.5% | 101% | 107% | 116% | 95.7% | 158% | 123%
6 | N#Cc1c(N2CCOCC2)nc2sc3cc(Cl)ccc3n2c1=N | 98.5% | 63.7% | 77.8% | 96.6% | 75.9% | 78.3% | 89.4% | 93% | 103% | 103% | 91.1% | 99.8% | 63.3% | 160% | 98.3% | 111% | 121% | 126% | 109% | 108%
7 | CCOC(=O)c1ccccc1OC(=O)NNc1ccccc1 | 109% | 78.9% | 90.7% | 83.2% | 34.9% | 57.2% | 21.5% | 73.5% | 93.6% | 33.2% | 92.8% | 66.4% | 29.3% | 72.9% | 51.9% | 25.5% | 100% | 24.6% |  | 27.6%
8 | COc1ccc(-c2nn(-c3cccc(Cl)c3)cc2C2CC(c3ccccc3)=NN2C(C)=O)cc1 (stereo unspecified) | 62.7% | -3.45% (active) | 72.9% | 66.7% | 69% | 77.2% | 83.5% | 76.7% | 69.9% | -2.7% (active) | 67.6% | 69.7% | 58.9% | 62.8% | 15.1% | 53% | 56.9% | 83% | 93.9% | 75.6%
9 | O=C(O)C(=O)O | 109% | 67.4% | 91.7% | 90% | 110% | 99.5% | 98.7% | 92.9% | 99.5% | 88.3% | 103% | 106% | 100% | 93.3% | 91.9% | 99.2% | 92.9% | 102% | 138% | 136%
10 | CCOC(=O)C1=C(C)N2C(=NC3=C(CCC/C3=C\c3ccc(Cl)cc3)C2c2ccc(Cl)cc2)S1 (stereo unspecified) | -54.3% (active) | 64.2% | 55.4% | -100% (active) | 24.3% | 40.8% | 54.7% | -100% (active) | 48.8% | 76.6% | 64.6% | 58.1% | 53.9% | 58.2% | 16.6% | 62.3% | 3.17% (active) | -17% (active) | -3.87% (active) | -8.47% (active)
11 | C[N+]1(CCc2ccccc2)CCC(CCC2CC[N+](C)(CCc3ccccc3)CC2)CC1 (stereo unspecified) | 94% | 83.9% | 98.1% | 87.9% | 101% | 100% | 85.7% | 102% | 111% | 119% | 97.2% | 88.5% | 72.7% | 96.9% | 101% | 96.6% |  | 127% | 123% | 120%
12 | COc1cccc2c1C(=O)c1c(O)c3c(c(O)c1C2=O)C[C@@](O)(/C(C)=N/NC(=O)c1cccc([N+](=O)[O-])c1)C[C@@H]3OC1CC(N)C(O)C(C)O1 (stereo partly specified) | -53.7% (active) | -34.2% (active) | -20.8% (active) | -29% (active) | -35% (active) | -100% (active) | -93.9% (active) | -33.3% (active) | -66.7% (active) | -73.6% (active) | -6.35% (active) | -9.27% (active) | -17% (active) | -33.8% (active) | -62.6% (active) | -47.4% (active) | -58.6% (active) |  | -39% (active) | 
13 | COc1ccc(C(=O)C(C)Br)cc1OC (stereo unspecified) | 37.7% | 85.8% | 95.7% | 78.7% | 98.6% | 92.1% | 86.3% | 79.2% | 112% | 86% | 98.4% | 72.9% | 71.8% | 101% | 80.3% | 60.1% |  | 26.7% | 71.3% | 18.6%
14 | CC/C(=C\c1ccc(N(C)C)cc1)c1ccncc1 | 14.6% | 39.2% | 64.5% | 29.3% | 65.4% | 32.5% | 44% | 41.5% | 65.4% | 49.9% | 63.5% | 52.6% | 57.6% | 73.6% | 59.4% | 43.4% |  |  | 38.7% | 22.8%
15 | Oc1[nH]c2ccccc2c1/C=c1/ccc2c(c1)N=C(c1cc(F)cc(F)c1)N=2 | 57.6% | 51.6% | 67.9% | 53% | 26.2% | 69.5% | 58.2% | 52% | 77.4% | 41.2% | 70.7% | 68.2% | 60.2% |  | 50.9% | 52.1% | 60.5% | -3.33% (active) | 21% | 19.9%
16 | Cn1cnc([N+](=O)[O-])c1S(=O)(=O)Oc1ccc(Cl)cc1 | -36.9% (active) | 103% | 102% | 85.4% | 90.8% | 95.4% | 78.7% | 45.2% | 97.4% | 90.6% | 102% | 94.5% | -82% (active) | 96.1% | -70.8% (active) | -65.1% (active) |  | -49.8% (active) | -0.321% (active) | 25.3%
